# In PubChem BioAssay:
# Values without a mark were called inactive. How the calls were made is not given here.
# Molecular target: Pantothenate synthetase (Mycobacterium tuberculosis (strain ATCC 25618 / H37Rv)) (UniProt P9WIL5)
# Assay: Coupled enzyme confirmation of inhibitors against recombinant Mtb PanC (AID 375);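 further: 0% = full reaction with vehicle and 100% = no enzyme background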
# Conditions: coupled enzyme assay; at 10 µM, active compounds read high
# Pantothenate synthetase (Mycobacterium tuberculosis (strain ATCC 25618 / H37Rv)), sequence (P9WIL5 whole entry, looked up): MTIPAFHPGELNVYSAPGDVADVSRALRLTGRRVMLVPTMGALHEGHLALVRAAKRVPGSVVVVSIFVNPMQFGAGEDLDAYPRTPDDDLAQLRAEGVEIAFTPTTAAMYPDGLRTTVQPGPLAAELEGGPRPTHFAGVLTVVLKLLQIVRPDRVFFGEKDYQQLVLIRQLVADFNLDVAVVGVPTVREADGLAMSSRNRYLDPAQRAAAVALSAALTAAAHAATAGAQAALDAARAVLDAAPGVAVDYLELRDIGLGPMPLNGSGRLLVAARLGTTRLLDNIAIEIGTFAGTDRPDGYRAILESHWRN
row,Structure (SMILES),inhibition
1,CCOc1cc(S(=O)(=O)N2CCC(Cc3ccccc3)CC2)c(OCC)cc1-n1cnnn1,7%
2,COc1ccc(C2/C(=C(/O)c3ccccc3)C(=O)C(=O)N2C)cc1 (stereo not drawn),0%
3,O=C(COc1ccccc1F)NC1CC1,3%
4,Cc1cccc(C)c1NC(=O)C1CCCCN1C (stereo not drawn),0%
5,Cc1cc(=O)oc2ccc(OCC(=O)N3CCC(C)CC3)cc12,0%
6,COc1ccc2c(CC(=O)Nc3ccc(OC)c(NS(=O)(=O)c4ccc(F)cc4)c3)coc2c1,1%
7,O=C(NCc1ccco1)c1c2c(nc3ccccc13)CCC2,0%
8,CCCCC[C@H](O)/C=C/C1=C(CCCCCCC(=O)O)C(=O)CC1,0%
9,COc1ccccc1OCCOc1ccccc1/C=N/n1cnnc1,6%
10,CCCOC(=O)c1[nH]c2c(c1C)C(=O)CC(c1cc(OC)c(OC)c(OC)c1)C2 (stereo not drawn),0%
11,CN1CC=C2C(C#N)=C(N)C(C#N)(C#N)[C@H](c3cccc(Cl)c3)C2C1 (stereo partly drawn),0%
12,O=C(Nn1cnnc1)C1Cc2ccccc2CN1S(=O)(=O)c1ccc(F)cc1 (stereo not drawn),0%
13,N#CC1=C(N)Oc2n[nH]c(-c3cccs3)c2C1c1cccs1 (stereo not drawn),2%
14,CCn1cc(C2=NCC(C)O2)c2ccccc21 (stereo not drawn),2%
15,CCCC(=O)Nc1ccc(NC(=O)c2ccccc2OC)cn1,0%
16,O=C(O)CCCC(=O)NCCc1ccncc1,0%
17,COC(=O)CSc1cc(C)nc(NC(C)=O)n1,4%
18,CCOC(=O)c1sc2nc(NC(=O)COc3ccccc3)sc2c1C,0%
19,C[C@]12C[C@H](O)[C@H]3[C@@H](CCC4=CC(=O)CC[C@@]43C)[C@@H]1CC[C@@H]2C(=O)CO,0%
20,CN(C)/C=C1\N=C(c2ccc(Cl)cc2Cl)OC1=O,0%
21,O=C(CSc1n[nH]c(-c2ccco2)n1)Nc1sc2c(c1C(=O)Nc1ccccc1)CCCC2,0%
22,COc1ccc(S(=O)(=O)Nc2ccc(F)c(Cl)c2)cc1OC,0%
23,Cc1sc2ncnc(Oc3ccc(-n4ccnc4)cc3)c2c1C,4%
